HP1b chromo inh = HTS for Inhibitors of HP1-beta Chromodomain Interactions with Methylated Histone Tails | Chromobox protein homolog 1 (Homo sapiens), P83916 | Potency, µM (doses to about 114 µM), without a hit: at the top dose activity change, negative = inhibition, most hits filed as inhibitors | AlphaScreen HP1-beta / biotin-H3K9me3 peptide binding | AID 540317, 2011 | 390,000 compounds, 0.56% hits; further: nearly all actives have a fitted effect of over 70% in size
Target sequence (P83916 whole entry, looked up): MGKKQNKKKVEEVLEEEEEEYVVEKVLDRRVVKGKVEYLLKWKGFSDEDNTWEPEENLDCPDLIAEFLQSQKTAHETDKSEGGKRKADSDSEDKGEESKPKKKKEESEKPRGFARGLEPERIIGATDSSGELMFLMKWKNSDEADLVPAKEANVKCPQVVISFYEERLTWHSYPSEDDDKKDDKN
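HP1-beta protein (50 nM final) preincubated 30 min at room temperature with biotinylated H3(1-18)K9me3 peptide (50 nM) in PBS pH 7.4, 0.01% Tween-20, then compound added for 30 min. AlphaScreen streptavidin donor/nickel chelate acceptor beads (10 ug/mL final), 30 min dark, luminescence read.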
Sfp inh = qHTS Assay for Inhibitors of Bacillus subtilis Sfp phosphopantetheinyl transferase (PPTase); Potency, µM, without a hit: largest response in the series, negative = inhibition, actives largely listed as inhibitors; 310,000 compounds, 3.5% hits; Biochemical Sfp PPTase activity, qHTS;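 further: the enzyme is Sfp with the accession as filed and its product quenches rhodamine fluorescence; 0% = enzyme reaction without inhibitor and -100% = no enzyme wells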
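With Hepes-Na pH 7.6 buffer containing 10 mM MgCl2, Sfp (15 nM) modified BHQ-2-YbbR (12.5 uM) using rhodamine-CoA (5 uM). Two reads 30 minutes apart at 525/598 nm yielded each well's rate.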
JMJD2A Tudor = qHTS Assay for Inhibitors of JMJD2A-Tudor Domain. Lysine-specific demethylase 4A (Homo sapiens), O75164. AlphaScreen JMJD2A-Tudor / H3K4me3 peptide binding. Potency, µM (series often up to 114 µM), inactives show at the highest dose activity change, negative = inhibition, usual class: inhibitors. 390,000 compounds, 4.4% hits. AID 504339, 2011; further: on the % scale 0 is the no-effect control and ±100 the full control effect; nearly all actives have a fitted effect of over 50% in size
BAZ2B inh = qHTS Assay for Inhibitors of BAZ2B | Bromodomain adjacent to zinc finger domain protein 2B (Homo sapiens), Q9UIF8 | AlphaScreen BAZ2B-H3K14Ac peptide displacement | Potency, µM (titrated, usually from 114 µM), without a hit: at the top dose activity change, negative = inhibition, most hits filed as inhibitors | 360,000 compounds, 4.4% hits | AID 504333, 2011; further: on the % scale 0 is the no-effect control and ±100 the full control effect; nearly all actives have a fitted effect of over 60% in size
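Compounds, titrated to a top concentration of 110 uM, were incubated 30 min at room temperature with preformed BAZ2B/acetyl-K14 H3 peptide complex (50 nM each). Proximity signal was measured by AlphaScreen after 20 min with beads.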
G9a block = qHTS Assay for Inhibitors of Histone Lysine Methyltransferase G9a | Histone-lysine N-methyltransferase EHMT2 (Homo sapiens), Q96KQ7 | G9a H3K9 monomethylation, AlphaScreen, 2 h | Potency, µM (doses to about 102 µM), for the others: at the highest dose activity, negative = inhibition, usual class: inhibitors | 350,000 compounds, 8.8% hits | AID 504332, 2011; further: on the % scale 0 is the no-effect control and ±100 the full control effect; nearly all actives have a fitted effect of over 75% in size
Target sequence (Q96KQ7 913-1193 limits assumed): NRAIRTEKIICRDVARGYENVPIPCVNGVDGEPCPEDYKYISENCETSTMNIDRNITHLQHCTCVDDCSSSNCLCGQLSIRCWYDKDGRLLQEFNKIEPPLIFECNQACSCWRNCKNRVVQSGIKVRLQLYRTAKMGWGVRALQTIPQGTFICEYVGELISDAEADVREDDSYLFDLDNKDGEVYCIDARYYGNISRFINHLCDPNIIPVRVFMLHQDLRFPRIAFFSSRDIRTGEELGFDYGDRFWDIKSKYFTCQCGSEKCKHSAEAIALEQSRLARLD
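Compounds were preincubated with 20 nM G9a for 15 min, after which biotinylated H3K9 peptide (500 nM) and SAM (20 uM) started a 2 h room-temperature reaction. Monomethylated product was quantified by antibody-based AlphaScreen chemiluminescence.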
* hit, by the source's call; u = inconclusive; x = not tested or not shown; [ ] = remark or other dose. An excerpt weighted towards active compounds, which were near 12% of everything screened. The call rests on the fitted dose curve; in most records, active means well fitted curve in the direction sought with a large enough effect; inconclusive means small, poorly fitted or top-dose-only effect, or another doubt; inactive means no such curve, though single readings can be large; an effect the other way counts as inactive or inconclusive. Potency means the concentration at half of the fitted maximal effect.

SMILES | HP1b chromo inh | Sfp inh | JMJD2A Tudor | BAZ2B inh | G9a block
CN1CCN(CC(=O)Nc2nnc(-c3cccs3)s2)CC1 | 4% | -1% | 11µM* | -4% | u
Cc1cccn2c(=O)c(C(=O)NCc3ccc(F)cc3)c(O)nc12 | 45% | x | -13% | 3% | 9%[59 µM]
CCOC(=O)NC(NCc1ccccc1)(C(F)(F)F)C(F)(F)F | 39% | 15% | -11% | -3% | 22%[59 µM]
OC(CN1c2ccccc2Sc2ccccc21)Cn1nnc2ccccc21 (configuration not stated) | u | -9% | u | -3% | 20µM*
CCCCNCCOCCOc1ccc(C)cc1Br | -35% | -7% | 3.5µM* | u | 10µM*
CC1(C)CSC(=NCCc2ccccc2)N1C(=O)c1ccc(C#N)cc1 | 29% | u | 1% | u | 2.8µM*
CN(C)CCCOc1c2ccccc2n(Cc2ccccc2)[n+]1[O-] | x | 8% | x | x | x
S=c1[nH]nc(Cc2ccc(Cl)cc2)n1-c1ccc2c(c1)OCCO2 | 8% | -18% | u | u | x
COc1ccc(S(=O)(=O)Nc2cccc3c2O[C@H](CN(C)CC2CCCCC2)[C@@H](C)CN([C@H](C)CO)C3=O)cc1 | 28% | x | -20% | x | x
O=C(CSc1ccccc1)NCc1ccc2c(c1)CCN2C(=O)c1ccccc1 | -8% | x | -15% | -11% | -1%[59 µM]
CCCCN(C(=O)CSc1nnc(-c2ccc(OC)cc2)n1C(C)C)c1c(N)n(Cc2ccccc2)c(=O)[nH]c1=O | 32% | 16% | -14% | -28% | 10µM*
Fc1ccccc1-n1c(-c2ccc3ccccc3n2)n[nH]c1=S | 29% | -27% | -32% | u | -138%[59 µM]
CCNc1ncc2nc(-c3ccccc3)c(=O)n(-c3ccc(OC)cc3)c2n1 | x | 6% | x | x | 4%[12.7 µM]
CCOC(=O)c1c(NC(=O)c2cc(-c3cccc(Cl)c3)on2)sc(C(C)=O)c1C | 71µM* | x | -12% | 1% | 14µM*
Cc1ccc(NC(=O)CCN2CCC(C)CC2)cc1 | 46% | 1% | 2% | u | x
Cc1ccc(C(=O)N/C(=C/C=C\c2ccccc2)C(=O)NCc2ccco2)cc1 | 4% | -16% | -27% | -37% | 45µM*
CCOC(=O)C1CCCN(C(=O)c2cc3c(=O)n(C)c4ccccc4c3s2)C1 (configuration not stated) | 32% | x | -17% | x | 3%[59 µM]
NC(CSCSCC(N)C(=O)O)C(=O)O (configuration not stated) | x | 11% | x | x | x
COc1ccsc1NC(=O)OCc1ccc(Cl)cc1 | -16% | -13% | u | u | 50µM*
Cc1ccc(NC(=O)CSc2ccc(-c3ccco3)nn2)c(C)c1 | 17% | 56µM* | -14% | 2% | -3%
S=c1[nH]nc(Cc2cccc3ccccc23)n1-c1ccccc1 | 8% | 18% | 79µM* | -34% | u
CCC(Sc1nc(C)cc(C)n1)C(=O)NC1=NN=C(c2ccc(C)cc2)CS1 (configuration not stated) | 6% | u | -31% | -35% | u
CC(=Nc1ccc(C)cc1)c1sc2ccccc2c1O | -17% | u | u | u | u
Oc1ccccc1C1C=C(c2ccc3c(c2)OCO3)NC(c2cccc(Br)c2)N1 (configuration not stated) | 0% | x | u | x | x
C/C(=N\NC(=O)CSCc1ccccc1Cl)c1cc(O)ccc1O | u | u | u | 40µM* | x
SMILES | HP1b chromo inh | Sfp inh | JMJD2A Tudor | BAZ2B inh | G9a block
COc1ccc(SCC(=O)c2cc(C)c(OC(=S)N(C)C)c(C)c2)cc1 | 72% | -10% | 12% | 5% | 40µM*
COc1ccc(N2CCN(c3c(S(=O)(=O)c4ccccc4)cnc4ccc(OC)cc34)CC2)cc1 | u | 12% | u | u | 8.9µM*
c1ccc(OCc2nn3c(-c4ccco4)nnc3s2)cc1 | 25% | u | -25% | -8% | 50µM*
CCOC(=O)c1cc(S(=O)(=O)N2CCN(c3ccc(F)cc3)CC2)[nH]n1 | 7%[57 µM] | x | -21% | u | 28µM*
CCOC(=O)c1ccc(Nc2nc(=O)c3cccnc3s2)cc1 | 28% | 17% | -6% | -2% | 28µM*
COC(=O)C1=C(C)N(Cc2ccccc2)[C@]23O[C@](C(=O)OC)(C(=O)N2C1c1ccccc1)C1C(=O)N(C)C(=O)C13 (some centres not stated) | x | 26% | x | x | x
Cc1cccc(Oc2nc(-c3ccccn3)nc3ccccc23)c1 | 21% | 71µM* | -27% | -24% | -1%
